Test results as given in the supplement of paper PMC11732987, “Enantioselective OTUD7B fragment discovery through chemoproteomics screening and high-throughput optimisation” (Communications Chemistry, 2025).

How the values were obtained:
Test in all cases: log2 ratio of Biotin-Ahx-Ub-VS probe labelling (fragment/DMSO); higher = less target engagement (more negative = stronger competition), active = hit call of the paper (q ≤ 0.05, log2 ratio ≤ -1)
Conditions in all cases: compound concentration: 200 uM; treatment time: 3 h
USP42 = target: T1, USP42 (UniProt Q9H9J4)
T1 sequence (whole entry): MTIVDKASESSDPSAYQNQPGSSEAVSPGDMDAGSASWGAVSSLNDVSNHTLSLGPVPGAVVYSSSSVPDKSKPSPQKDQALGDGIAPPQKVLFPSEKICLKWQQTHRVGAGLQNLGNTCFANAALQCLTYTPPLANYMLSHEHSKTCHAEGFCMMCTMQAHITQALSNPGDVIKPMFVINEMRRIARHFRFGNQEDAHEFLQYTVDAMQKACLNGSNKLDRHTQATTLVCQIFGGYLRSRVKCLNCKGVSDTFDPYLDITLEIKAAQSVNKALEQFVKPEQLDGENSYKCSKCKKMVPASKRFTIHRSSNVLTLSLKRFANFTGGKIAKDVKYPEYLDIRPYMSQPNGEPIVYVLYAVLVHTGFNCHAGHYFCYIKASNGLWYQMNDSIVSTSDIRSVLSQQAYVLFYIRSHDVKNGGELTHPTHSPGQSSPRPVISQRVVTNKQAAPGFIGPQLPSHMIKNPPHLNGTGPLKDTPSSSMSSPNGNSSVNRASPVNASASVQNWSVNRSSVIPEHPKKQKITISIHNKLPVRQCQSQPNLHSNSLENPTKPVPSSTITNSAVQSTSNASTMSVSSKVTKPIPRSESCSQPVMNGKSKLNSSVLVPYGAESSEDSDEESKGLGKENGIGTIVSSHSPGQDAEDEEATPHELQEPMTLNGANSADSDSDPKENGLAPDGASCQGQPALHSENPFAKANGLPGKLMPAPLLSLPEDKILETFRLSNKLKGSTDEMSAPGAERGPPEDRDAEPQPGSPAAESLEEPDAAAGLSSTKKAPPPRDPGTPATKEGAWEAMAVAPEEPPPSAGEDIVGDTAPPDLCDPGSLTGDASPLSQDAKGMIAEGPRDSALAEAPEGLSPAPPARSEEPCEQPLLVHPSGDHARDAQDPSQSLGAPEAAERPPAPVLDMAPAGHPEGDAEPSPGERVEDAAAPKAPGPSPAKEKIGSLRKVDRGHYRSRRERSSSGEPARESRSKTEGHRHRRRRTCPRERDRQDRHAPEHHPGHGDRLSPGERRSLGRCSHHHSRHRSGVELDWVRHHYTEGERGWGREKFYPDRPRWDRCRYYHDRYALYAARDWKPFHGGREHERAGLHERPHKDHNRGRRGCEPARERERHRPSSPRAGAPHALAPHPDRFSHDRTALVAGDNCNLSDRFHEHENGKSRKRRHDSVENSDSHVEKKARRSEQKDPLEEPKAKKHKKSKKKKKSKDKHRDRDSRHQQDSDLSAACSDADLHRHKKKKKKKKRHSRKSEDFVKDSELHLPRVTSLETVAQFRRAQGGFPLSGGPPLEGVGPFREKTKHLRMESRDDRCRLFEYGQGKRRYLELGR
Outline: (§1)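 HEK293T lysate (495 µg per sample, in Tris/CHAPS/IGEPAL buffer with protease inhibitors) was exposed in triplicate for 3 h to fragment at 200 µM or to vehicle, then to Biotin-Ahx-Ub-VS at 0.5 µM final for 1 h. Labelled DUBs were enriched on NeutrAvidin, digested with LysC and trypsin, and analysed by diaPASEF LC-MS/MS. Spectronaut label-free quantities were normalised to the global median, and values are average log2 ratios of fragment over vehicle from an unpaired t-test. Only proteins with ≥2 unique peptides were used.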

USP46 = USP46 (UniProt P62068)
Outline: as §1

USP47 = target: T2, USP47 (UniProt Q96K76)
T2 sequence (whole entry): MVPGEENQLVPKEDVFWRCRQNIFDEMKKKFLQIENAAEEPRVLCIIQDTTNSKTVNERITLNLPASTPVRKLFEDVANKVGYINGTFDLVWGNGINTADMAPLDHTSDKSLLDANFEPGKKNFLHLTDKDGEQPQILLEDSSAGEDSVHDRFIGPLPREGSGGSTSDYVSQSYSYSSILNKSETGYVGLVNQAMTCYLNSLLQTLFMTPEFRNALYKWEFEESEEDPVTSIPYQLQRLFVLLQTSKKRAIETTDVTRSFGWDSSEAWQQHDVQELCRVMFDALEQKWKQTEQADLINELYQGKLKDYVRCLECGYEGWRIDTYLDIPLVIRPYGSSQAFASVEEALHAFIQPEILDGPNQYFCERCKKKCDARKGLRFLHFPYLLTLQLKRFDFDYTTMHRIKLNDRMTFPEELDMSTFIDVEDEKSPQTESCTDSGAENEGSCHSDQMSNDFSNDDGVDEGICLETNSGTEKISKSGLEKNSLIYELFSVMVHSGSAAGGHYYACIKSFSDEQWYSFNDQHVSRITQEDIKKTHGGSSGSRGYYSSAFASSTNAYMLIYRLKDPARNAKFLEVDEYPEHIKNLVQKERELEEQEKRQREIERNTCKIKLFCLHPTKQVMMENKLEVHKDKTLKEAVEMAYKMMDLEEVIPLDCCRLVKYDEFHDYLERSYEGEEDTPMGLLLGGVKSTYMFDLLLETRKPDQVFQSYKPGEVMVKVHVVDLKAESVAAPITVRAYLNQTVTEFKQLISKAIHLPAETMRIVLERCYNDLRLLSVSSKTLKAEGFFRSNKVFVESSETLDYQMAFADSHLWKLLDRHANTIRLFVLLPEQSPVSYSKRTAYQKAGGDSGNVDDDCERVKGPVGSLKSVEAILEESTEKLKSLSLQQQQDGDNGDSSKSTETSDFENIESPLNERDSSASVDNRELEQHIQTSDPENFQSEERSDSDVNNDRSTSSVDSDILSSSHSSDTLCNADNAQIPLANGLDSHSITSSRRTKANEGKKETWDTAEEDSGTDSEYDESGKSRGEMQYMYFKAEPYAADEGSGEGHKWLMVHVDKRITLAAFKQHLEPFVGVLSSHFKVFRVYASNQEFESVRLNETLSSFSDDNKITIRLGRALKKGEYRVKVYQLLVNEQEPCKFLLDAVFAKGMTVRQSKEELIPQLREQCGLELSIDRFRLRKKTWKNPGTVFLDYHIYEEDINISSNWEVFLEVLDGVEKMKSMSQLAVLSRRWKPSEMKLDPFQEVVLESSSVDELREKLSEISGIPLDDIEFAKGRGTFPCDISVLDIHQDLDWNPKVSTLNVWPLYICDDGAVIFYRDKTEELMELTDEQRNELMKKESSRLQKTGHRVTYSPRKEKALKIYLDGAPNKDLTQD
Outline: as §1

USP48 = target: T3, USP48 (UniProt Q86UV5)
T3 sequence (whole entry): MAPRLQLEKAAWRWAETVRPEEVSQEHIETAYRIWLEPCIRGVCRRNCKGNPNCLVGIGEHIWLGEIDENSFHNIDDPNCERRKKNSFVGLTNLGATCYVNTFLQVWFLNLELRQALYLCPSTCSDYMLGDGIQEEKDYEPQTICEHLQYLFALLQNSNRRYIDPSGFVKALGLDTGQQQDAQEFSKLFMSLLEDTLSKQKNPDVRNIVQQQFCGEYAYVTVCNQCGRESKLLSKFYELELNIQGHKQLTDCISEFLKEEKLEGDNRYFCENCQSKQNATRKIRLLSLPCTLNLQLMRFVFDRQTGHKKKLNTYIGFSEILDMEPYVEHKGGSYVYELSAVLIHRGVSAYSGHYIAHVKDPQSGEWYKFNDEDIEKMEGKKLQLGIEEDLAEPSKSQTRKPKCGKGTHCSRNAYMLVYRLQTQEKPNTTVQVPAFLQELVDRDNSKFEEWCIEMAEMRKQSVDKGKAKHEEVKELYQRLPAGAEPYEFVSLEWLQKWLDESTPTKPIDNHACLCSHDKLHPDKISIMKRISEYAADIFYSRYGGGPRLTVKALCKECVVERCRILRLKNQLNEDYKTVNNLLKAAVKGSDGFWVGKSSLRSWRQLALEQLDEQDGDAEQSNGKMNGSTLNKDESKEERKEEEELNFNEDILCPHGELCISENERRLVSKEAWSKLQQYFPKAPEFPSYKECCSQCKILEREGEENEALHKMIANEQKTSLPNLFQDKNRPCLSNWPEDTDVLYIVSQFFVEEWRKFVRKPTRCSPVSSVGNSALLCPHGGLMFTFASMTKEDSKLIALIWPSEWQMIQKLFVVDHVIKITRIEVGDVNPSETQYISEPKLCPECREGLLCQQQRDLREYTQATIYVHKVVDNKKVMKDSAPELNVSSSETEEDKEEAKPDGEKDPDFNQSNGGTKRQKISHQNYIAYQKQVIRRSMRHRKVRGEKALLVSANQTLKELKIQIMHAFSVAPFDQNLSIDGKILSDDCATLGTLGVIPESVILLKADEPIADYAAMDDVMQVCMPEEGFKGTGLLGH
Outline: as §1

USP5 = target: T4, USP5 (UniProt P45974)
T4 sequence (whole entry): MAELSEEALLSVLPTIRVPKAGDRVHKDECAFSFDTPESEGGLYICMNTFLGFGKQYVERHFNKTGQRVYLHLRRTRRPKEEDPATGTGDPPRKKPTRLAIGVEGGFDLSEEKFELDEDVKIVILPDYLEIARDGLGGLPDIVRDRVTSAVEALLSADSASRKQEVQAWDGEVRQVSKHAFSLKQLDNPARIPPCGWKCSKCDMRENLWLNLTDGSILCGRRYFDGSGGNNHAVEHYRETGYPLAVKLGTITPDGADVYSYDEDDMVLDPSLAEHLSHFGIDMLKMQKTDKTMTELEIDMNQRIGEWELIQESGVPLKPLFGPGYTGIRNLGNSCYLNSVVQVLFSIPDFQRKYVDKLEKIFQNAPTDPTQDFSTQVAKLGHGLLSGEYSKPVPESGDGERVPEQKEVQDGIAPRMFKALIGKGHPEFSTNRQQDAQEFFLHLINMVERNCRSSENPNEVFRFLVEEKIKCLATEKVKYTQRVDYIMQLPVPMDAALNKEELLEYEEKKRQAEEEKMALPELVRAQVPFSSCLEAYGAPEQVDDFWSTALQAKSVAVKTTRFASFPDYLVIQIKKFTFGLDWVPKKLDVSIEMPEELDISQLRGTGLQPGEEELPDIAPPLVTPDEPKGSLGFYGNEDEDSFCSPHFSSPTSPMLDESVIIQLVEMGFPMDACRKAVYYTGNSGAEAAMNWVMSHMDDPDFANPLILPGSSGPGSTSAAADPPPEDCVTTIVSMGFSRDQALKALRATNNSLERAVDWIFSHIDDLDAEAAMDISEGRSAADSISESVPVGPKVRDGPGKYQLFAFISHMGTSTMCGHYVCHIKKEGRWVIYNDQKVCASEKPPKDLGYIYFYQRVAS
Outline: as §1

USP54 = USP54 (UniProt Q70EL1)
Outline: as §1

USP7 = USP7 (UniProt Q93009)
Outline: as §1

USP8 = target: T5, USP8 (UniProt P40818)
T5 sequence (whole entry): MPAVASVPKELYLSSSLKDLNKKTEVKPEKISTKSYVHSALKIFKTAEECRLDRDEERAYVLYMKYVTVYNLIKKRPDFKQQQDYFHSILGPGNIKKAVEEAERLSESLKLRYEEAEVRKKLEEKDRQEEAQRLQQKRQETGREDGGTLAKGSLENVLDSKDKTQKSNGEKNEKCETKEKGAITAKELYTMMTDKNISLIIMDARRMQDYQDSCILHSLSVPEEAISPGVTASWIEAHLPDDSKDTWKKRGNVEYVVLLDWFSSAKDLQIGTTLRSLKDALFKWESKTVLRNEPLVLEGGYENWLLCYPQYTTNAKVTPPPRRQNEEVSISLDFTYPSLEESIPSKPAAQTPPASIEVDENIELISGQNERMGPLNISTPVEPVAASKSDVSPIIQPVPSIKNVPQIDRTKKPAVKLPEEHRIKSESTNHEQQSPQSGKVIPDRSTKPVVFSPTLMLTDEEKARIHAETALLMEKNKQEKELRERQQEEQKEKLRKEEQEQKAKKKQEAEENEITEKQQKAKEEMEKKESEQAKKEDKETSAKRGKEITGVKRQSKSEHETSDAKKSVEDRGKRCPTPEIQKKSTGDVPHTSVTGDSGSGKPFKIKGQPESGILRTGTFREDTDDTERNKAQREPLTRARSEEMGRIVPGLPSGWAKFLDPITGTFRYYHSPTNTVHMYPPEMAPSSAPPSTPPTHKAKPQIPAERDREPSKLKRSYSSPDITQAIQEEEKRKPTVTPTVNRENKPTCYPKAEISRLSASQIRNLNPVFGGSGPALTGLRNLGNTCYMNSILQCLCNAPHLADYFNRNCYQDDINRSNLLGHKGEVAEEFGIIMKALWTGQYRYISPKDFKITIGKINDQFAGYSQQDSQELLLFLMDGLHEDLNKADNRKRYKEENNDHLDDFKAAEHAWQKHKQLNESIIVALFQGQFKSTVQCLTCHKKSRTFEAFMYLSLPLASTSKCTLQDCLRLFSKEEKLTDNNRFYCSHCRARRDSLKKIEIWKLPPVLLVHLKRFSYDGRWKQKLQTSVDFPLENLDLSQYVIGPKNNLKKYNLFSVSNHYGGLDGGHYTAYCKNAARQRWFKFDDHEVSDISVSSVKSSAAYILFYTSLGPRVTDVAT
Outline: as §1

USP9X = USP9X (UniProt Q93008)
Outline: as §1

UniProt O00487 = target: UniProt O00487
Outline: as §1

Measured: log2 ratio of Biotin-Ahx-Ub-VS probe labelling

Chain of USP9X (Q93008 whole entry): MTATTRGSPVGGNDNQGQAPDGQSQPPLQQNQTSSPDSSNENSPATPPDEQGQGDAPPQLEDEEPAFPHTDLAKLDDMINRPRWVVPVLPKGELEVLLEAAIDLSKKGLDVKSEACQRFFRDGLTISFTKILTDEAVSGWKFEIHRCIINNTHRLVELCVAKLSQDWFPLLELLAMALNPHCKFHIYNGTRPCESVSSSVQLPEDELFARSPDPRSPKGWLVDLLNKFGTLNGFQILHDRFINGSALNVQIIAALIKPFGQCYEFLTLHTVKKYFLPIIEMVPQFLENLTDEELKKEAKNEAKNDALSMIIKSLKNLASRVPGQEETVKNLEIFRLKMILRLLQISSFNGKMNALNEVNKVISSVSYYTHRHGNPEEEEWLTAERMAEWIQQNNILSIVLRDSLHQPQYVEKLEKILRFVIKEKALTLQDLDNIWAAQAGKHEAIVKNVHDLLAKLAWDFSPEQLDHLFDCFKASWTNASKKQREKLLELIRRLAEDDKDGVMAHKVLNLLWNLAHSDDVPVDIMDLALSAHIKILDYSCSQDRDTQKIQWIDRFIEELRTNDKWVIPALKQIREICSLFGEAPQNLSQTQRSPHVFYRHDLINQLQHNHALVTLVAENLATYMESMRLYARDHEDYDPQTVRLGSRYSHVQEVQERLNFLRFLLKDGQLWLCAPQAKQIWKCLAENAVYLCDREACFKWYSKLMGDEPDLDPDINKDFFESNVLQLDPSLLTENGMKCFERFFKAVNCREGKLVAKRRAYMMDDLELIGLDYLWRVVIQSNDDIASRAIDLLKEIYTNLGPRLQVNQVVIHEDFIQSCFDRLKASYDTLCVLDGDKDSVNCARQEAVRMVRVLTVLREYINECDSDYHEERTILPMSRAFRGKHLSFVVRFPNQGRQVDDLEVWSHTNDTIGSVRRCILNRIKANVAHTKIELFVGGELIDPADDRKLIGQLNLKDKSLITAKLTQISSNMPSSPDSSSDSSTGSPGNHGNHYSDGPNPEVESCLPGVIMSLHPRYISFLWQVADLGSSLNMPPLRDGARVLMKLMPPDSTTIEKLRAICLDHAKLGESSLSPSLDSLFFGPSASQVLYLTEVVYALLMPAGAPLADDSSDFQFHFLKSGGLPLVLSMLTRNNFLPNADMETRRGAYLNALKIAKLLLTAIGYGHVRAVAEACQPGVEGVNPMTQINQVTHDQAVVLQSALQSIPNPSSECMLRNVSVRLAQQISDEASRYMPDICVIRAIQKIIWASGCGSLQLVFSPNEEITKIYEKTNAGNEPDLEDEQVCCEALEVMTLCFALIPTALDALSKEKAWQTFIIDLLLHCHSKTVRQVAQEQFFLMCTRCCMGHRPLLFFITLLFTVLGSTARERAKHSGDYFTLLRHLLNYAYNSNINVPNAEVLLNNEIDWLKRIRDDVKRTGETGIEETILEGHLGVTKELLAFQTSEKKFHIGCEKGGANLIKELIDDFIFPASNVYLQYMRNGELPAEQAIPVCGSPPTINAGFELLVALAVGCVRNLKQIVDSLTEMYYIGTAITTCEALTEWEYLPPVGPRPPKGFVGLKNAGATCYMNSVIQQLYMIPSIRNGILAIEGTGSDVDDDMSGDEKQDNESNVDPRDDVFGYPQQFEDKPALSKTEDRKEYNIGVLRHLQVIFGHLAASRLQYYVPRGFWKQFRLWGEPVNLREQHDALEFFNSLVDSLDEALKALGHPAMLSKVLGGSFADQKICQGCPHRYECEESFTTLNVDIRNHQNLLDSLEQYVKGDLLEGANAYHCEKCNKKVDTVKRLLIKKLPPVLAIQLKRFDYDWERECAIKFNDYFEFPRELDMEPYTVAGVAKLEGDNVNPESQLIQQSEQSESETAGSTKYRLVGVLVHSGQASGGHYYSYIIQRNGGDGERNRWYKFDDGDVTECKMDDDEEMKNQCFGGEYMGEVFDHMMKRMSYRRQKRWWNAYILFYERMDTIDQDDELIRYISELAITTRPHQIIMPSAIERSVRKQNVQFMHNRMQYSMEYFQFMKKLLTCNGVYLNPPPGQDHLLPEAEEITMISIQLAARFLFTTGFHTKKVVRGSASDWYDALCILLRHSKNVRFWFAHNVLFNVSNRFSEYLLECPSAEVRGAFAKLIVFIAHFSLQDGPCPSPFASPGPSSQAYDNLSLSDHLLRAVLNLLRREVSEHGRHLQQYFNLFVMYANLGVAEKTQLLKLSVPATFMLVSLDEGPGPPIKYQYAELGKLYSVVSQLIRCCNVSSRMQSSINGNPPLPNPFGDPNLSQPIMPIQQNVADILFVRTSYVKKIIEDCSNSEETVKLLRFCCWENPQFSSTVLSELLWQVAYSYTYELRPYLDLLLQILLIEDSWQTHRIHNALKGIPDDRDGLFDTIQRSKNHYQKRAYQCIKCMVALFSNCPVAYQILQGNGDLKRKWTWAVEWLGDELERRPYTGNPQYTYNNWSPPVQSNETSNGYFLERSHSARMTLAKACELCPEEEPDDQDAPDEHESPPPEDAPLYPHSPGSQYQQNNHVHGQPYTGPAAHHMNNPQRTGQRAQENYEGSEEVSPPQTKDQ
Chain of USP54 (Q70EL1 whole entry): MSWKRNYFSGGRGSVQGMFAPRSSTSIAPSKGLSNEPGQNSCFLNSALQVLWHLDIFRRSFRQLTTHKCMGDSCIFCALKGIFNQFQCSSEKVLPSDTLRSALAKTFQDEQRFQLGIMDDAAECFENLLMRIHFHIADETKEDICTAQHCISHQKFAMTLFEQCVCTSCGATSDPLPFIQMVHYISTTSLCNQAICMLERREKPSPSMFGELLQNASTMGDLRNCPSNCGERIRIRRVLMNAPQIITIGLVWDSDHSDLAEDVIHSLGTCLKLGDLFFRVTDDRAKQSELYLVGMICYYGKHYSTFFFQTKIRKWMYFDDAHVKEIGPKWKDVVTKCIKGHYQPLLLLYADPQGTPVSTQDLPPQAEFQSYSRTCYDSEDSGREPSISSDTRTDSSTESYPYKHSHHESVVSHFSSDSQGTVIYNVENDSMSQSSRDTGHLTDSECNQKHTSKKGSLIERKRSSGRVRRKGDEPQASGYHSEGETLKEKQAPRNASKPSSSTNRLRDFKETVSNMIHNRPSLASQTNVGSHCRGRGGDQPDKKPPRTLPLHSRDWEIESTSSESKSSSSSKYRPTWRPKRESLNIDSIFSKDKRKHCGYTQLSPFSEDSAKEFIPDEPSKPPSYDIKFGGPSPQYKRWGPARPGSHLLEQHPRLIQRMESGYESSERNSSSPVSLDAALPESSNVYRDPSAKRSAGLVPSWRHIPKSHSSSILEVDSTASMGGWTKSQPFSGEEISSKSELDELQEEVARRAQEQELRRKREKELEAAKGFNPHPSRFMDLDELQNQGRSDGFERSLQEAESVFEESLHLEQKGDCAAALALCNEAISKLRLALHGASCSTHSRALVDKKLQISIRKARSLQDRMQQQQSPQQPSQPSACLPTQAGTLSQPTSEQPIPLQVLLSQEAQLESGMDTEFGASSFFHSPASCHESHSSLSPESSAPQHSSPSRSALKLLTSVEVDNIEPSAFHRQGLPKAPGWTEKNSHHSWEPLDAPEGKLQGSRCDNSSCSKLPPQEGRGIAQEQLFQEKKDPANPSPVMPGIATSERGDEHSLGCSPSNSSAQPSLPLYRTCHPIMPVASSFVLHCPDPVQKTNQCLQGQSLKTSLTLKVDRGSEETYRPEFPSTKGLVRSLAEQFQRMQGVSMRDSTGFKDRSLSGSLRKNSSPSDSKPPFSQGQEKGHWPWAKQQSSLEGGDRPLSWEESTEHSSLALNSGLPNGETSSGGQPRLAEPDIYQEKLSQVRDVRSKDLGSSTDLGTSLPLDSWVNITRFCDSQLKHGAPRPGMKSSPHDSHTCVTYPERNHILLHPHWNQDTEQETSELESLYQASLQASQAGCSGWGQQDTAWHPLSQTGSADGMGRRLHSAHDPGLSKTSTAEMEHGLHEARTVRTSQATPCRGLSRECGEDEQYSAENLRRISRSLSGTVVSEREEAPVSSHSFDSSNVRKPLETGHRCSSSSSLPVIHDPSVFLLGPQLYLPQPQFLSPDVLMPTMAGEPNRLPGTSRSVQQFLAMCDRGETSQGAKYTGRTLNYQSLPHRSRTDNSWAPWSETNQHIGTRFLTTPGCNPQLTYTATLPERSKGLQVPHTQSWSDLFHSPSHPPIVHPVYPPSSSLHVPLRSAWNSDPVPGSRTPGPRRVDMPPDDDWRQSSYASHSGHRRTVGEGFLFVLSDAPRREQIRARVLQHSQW
Chain of UniProt O00487 (O00487 whole entry): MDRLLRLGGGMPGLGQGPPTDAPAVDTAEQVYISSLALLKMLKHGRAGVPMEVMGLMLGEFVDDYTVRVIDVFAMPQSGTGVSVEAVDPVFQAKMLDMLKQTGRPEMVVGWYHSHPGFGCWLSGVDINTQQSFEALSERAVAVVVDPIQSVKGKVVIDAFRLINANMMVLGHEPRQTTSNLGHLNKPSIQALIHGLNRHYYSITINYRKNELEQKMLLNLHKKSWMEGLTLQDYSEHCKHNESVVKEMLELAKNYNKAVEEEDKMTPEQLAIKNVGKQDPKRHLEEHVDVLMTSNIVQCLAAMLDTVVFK
Chain of USP46 (P62068 whole entry): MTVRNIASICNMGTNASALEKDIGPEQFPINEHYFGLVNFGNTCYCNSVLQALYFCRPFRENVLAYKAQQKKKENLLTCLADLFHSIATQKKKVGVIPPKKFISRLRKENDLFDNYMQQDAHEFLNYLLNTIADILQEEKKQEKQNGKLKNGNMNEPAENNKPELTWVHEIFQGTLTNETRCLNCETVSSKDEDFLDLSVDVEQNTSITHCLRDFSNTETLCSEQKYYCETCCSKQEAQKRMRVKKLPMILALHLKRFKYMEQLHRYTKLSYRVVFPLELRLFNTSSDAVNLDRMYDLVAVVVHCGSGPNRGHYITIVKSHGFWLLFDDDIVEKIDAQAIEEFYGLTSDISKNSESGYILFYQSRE

O=C(CCl)NCc1cccc(F)c1
inactive: USP42 -0.105 | USP46 0.151 | USP47 -0.193 | USP48 -0.0573 | USP5 0.1 | USP54 0.396 | USP7 -0.069 | USP8 -0.0486 | USP9X 0.0745 | UniProt O00487 -0.0795

CC(=O)C1CCCCN1C(=O)CCl (stereo not given)
inactive: USP42 0.359 | USP46 0.0148 | USP47 -0.0598 | USP48 -0.362 | USP5 -0.139 | USP54 0.498 | USP7 -0.172 | USP8 0.076 | USP9X -0.034 | UniProt O00487 -0.0675
